Data as given in PubChem BioAssay (Tox21).
Records with an inconclusive call do not appear. Activity calls are given as the source filed them. Calls follow the shape of the dose curve; as a rule, active = well fitted cell-killing curve with a large enough effect in the repeat runs; inconclusive = weak or mixed curves; inactive = flat fitted curve, though single readings scatter.

Test: qHTS assay to identify small molecule antagonists of the estrogen receptor beta (ER-beta) signaling pathway - cell viability counter screen (AID 1259382); also: nearly all actives have a fitted effect of over 55% in size
Conditions: ER-beta-UAS-bla HEK293T viability, CellTiter-Glo luminescence, 16 h; series mostly up to 92.4 µM; activity change, negative = cytotoxicity: at the top concentration
From the text: U.S. Tox21 Program National Center for Advancing Translational Sciences [NCATS] NIH Chemical Genomics Center [NCGC] U.S. Environmental Protection Agency [EPA] National Institutes of Environmental Health Sciences [NIEHS] National Toxicology Program [NTP] U.S. Food and Drug Administration [FDA] Tox21 Assay Overview: Estrogen receptor (ER), a nuclear hormone receptor, plays an important role in development, metabolic homeostasis and reproduction. Two subtypes of ER, ER-alpha and ER-beta, have similar expression patterns with some uniqueness in both types. Endocrine disrupting chemicals (EDCs) and their interactions with steroid hormone receptors like ER causes disruption of normal endocrine function. To identify the compounds that inhibit ER signaling, an ER-beta-UAS-bla GripTite cell line (Life Technologies, Madison, WI, USA) containing a beta-lactamase reporter gene under the control of an UAS response element was used to screen Tox21 10K compound library. The cytotoxicity of the Tox21 compound library against the ER-beta-bla cell line was tested in parallel by measuring the cell viability using CellTiter-Glo assay in the same wells.
Tox21 Assay Protocol Summary: ER-beta-UAS-bla HEK293T cells were dispensed at 2,000 cells/4 uL of assay medium containing 2% charcoal stripped FBS per well into black wall/clear-bottom 1536-well plates using a Multidrop Combi (ThermoFisher Scientific, Waltham, MA) dispenser. After the assay plates were incubated at a 37C and 5% CO2 for 6 hr, 23 nL of compounds dissolved in DMSO, positive controls or DMSO only was transferred to the assay plate by a Pintool station (Kalypsys, San Diego, CA), followed by addition of 1 uL (1nM as final concentration) of 17-beta-estradiol (E2) in assay medium using a Flying Reagent Dispenser (FRD, Aurora Discovery, San Diego, CA). The plates were incubated at 37C and 5% CO2 for 16 hr. Then 1 uL of LiveBLAzer B/G FRET substrate was added using a Flying Reagent Dispenser, the plates were incubated at room temperature for 2 hours, and fluorescence intensity was measured by an Envision plate reader (PerkinElmer, Shelton, CT). For cell viability readout that measures cytotoxicity, 4 uL/well of CellTiter-Glo reagent was added into the assay plates using a FRD. After 30 min incubation at room temperature, the luminescence intensity in the plates was measured using a ViewLux (PerkinElmer) plate reader.
% is scaled to controls: 0 for no effect and ±100 for the full control effect.

SMILES	activity change, negative = cytotoxicity
CC1CC(=O)CC(C)(C)C1 (stereo not given)	-0.182% (inactive)
COC(=O)CCCCC(CCSS/C(CCO)=C(\C)N(C=O)Cc1cnc(C)nc1N)SC(C)=O (stereo not given)	0.0401% [at 42.5 µM] (inactive)
Cc1ccnc(N)c1	4.12% (inactive)
OCCN1CCOCC1	2.86% (inactive)
CC1(C)[C@H]2CC[C@](C)(C2)[C@H]1O	3.27% (inactive)
O=Cc1cc2ccccc2o1	1.78% (inactive)
COc1c2occc2c(OC)c2c(=O)cc(C)oc12	-1.43% [at 42.5 µM] (inactive)
c1ccc2c(CC3=NCCN3)cccc2c1	-2.16% [at 42.5 µM] (inactive)
COC(=O)/C=C\C(=O)O	8.07% (inactive)
CCC(=O)CC	-0.104% (inactive)
O=C1CCC(=O)N1Cl	10.9% (inactive)
CC(C)CO	4.18% (inactive)
CCC(=O)c1c(O)cc(O)cc1O	-1.79% [at 42.5 µM] (inactive)
Cc1cc(C)c(C(=O)O)c(C)c1	-1.57% (inactive)
C=C(C)[C@@H]1CC=C(C)C(=O)C1	1.06% (inactive)
C=CCCCCCCCCC(=O)OCCCC	3.73% (inactive)
CC(=O)OC(C)=O	0.161% (inactive)
CC(C)Nc1ccccc1	-5.18% (inactive)
CC1=C(C(=O)O)N2C(=O)[C@@H](NC(=O)[C@H](N)c3ccccc3)[C@H]2SC1	2.7% [at 42.5 µM] (inactive)
CC1c2ccccc2CN1NC(=O)c1ccc(Cl)c(S(N)(=O)=O)c1 (stereo not given)	-0.661% [at 42.5 µM] (inactive)

SMILES	activity change, negative = cytotoxicity
O=S(=O)(O)c1ccc2c(N=Nc3ccc(S(=O)(=O)O)c4ccccc34)c(O)c(S(=O)(=O)O)cc2c1	-3.29% [at 8.39 µM] (inactive)
CC1=C(O)C(=O)C(C)O1 (stereo not given)	1.43% (inactive)
COc1cc(/C=C/C(N)=O)cc(OC)c1OC	11.8% [at 42.5 µM] (inactive)
CSc1cnccn1	6.48% (inactive)
COc1nc(N)nc2nc[nH]c12	-1.85% (inactive)
Cn1nnc2c(C(N)=O)ncn2c1=O	5.5% [at 42.5 µM] (inactive)
CC(S)C(C)S (stereo not given)	6.81% (inactive)
CCCCCCCCCOC(=O)c1ccccc1C(=O)OCCCCCCCCC	-9.08% (inactive)
Cc1c(Cl)cccc1Cl	-4.94% (inactive)
CC(C)COC(=O)c1ccccc1	-12.2% (inactive)
COCCc1ccccn1	12.2% [at 42.5 µM] (inactive)
CCC(=O)Oc1ccc2c(c1)CC[C@@H]1[C@@H]2CC[C@@]2(C)[C@H]1C[C@@H](OC(=O)CC)[C@@H]2OC(=O)CC	0.549% [at 42.5 µM] (inactive)
CCCCCCCCCOC(=O)CCCCC(=O)OCCCCCCC	0.295% (inactive)
CCCCCCCCCCOC(C)=O	0.196% (inactive)
CC1=NN(c2ccc(S(=O)(=O)O)cc2)C(=O)C1	6.59% (inactive)
O=C(Cn1ccnc1[N+](=O)[O-])NCc1ccccc1	14.7% [at 42.5 µM] (inactive)
CCCCCc1cccc(=O)o1	7.83% (inactive)
CC(=O)OC1CCCCC1C(C)(C)C (stereo not given)	0.117% (inactive)
CCCCOCCOC(=O)COc1ccc(Cl)cc1Cl	-0.0433% (inactive)
Cc1ncc([N+](=O)[O-])n1CC(C)O (stereo not given)	-1.68% [at 42.5 µM] (inactive)
